Sampled rows, rich in hits. Any-hit rate of the full collection: about 2.4%.
Cruzain inh noDet: cruzain (T. cruzi) inhibition without detergent; purified cruzain, Z-FR-AMC fluorescence, no detergent; Potency, µM, for inactives: max response, negative = inhibition, most hits filed as inhibitors; hit rate 2.3% among 200,000;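 note: plate controls were enzyme without inhibitor for no effect and buffer without enzyme for full effect; nearly all actives have a fitted effect of over 40% in size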
Target sequence (P25779 123-467 limits assumed): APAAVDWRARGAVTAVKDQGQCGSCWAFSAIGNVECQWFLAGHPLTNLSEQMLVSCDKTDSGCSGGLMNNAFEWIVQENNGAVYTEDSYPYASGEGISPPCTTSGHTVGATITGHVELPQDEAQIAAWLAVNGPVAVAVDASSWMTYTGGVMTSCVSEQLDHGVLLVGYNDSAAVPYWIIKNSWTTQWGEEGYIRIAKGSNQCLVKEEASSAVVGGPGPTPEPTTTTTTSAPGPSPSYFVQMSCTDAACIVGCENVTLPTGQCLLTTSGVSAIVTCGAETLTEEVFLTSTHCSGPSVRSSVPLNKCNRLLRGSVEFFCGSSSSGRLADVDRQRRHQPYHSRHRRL
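Detergent-free condition (0.00005% Triton X-100) in acetate buffer pH 5.5 with DTT. 1.5 nM enzyme and compound were pre-mixed 15 min, then 2 uM Z-FR-AMC substrate added; reaction progress from fluorescence change between first and third reads (60 s).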
Cruzain inh Det: cruzain (T. cruzi) inhibition with detergent. Potency, µM, without a hit: max response, negative = inhibition, most hits filed as inhibitors. hit rate 0.43% among 200,000. AID 1478. purified cruzain, Z-FR-AMC fluorescence, 0.01% Triton;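 note: plate controls were neutral wells for no effect and buffer without enzyme for full effect; nearly all actives have a fitted effect of over 40% in size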
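Cysteine protease activity tested under reducing, mildly acidic conditions (100 mM sodium acetate pH 5.5, 5 mM DTT) plus 0.01% Triton X-100. Cruzain 1.5 nM; substrate Z-FR-AMC 2 uM; 15 min compound preincubation at room temperature.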
Numbers without * were called inactive; u = inconclusive; ! = not confirmed by another sample. Calls come from the whole dose curve; as a rule, active = well fitted curve in the direction sought with a large enough effect; inconclusive = small, poorly fitted or top-dose-only effect, or another doubt; inactive = no such curve, though single readings can be large; an effect the other way counts as inactive or inconclusive. Potency is the fitted concentration of half-maximal effect.

SMILES	Cruzain inh noDet	Cruzain inh Det
CCc1ccc(OCCSc2nc3ccccc3n2CC(=O)N2CCCCC2)cc1	14%	-5%
O=C(CCc1ccccc1)NC(NC(=S)Nc1ccc(Br)cc1)C(Cl)(Cl)Cl (stereo not given)	10µM*	4%
Cc1ccc(/C=N/c2sc3c(c2C#N)CCC3)s1	-4%	-3%
COc1ccc(-c2cc3nc(C)c(CCC(=O)Nc4ccc(F)cc4F)c(C)n3n2)c(OC)c1	22%	-5%
O=C(Cc1nnc(NC(=O)Nc2ccccc2)s1)NCc1ccccc1	-75%	-2%
COc1ccccc1CNc1ncncc1-c1ccc(C(=O)N(C)C)cc1	-5%	-1%
CCSc1nnc(NC(=O)C2Cc3ccccc3CN2S(=O)(=O)CC)s1 (stereo not given)	-6%	-9%
CCOc1ccc(C2Nc3ccc4ccccc4c3-c3c2c(=O)oc2ccccc32)cc1 (stereo not given)	7.9µM*	-13%
O=C(COC(=O)CNC(=O)c1ccc(Cl)cc1)Nc1ncc(C(F)(F)F)cc1Cl	4µM*	7.9µM*
COc1cccc(NC(=O)/C(C#N)=C/c2c(C)n(Cc3ccc(Cl)cc3)c3ccccc23)c1	6.3µM*	-2%
COc1ccc(C2/C=C\CN(C(=O)OCC3c4ccccc4-c4ccccc43)CC(=O)N2Cc2cccc(F)c2)cc1 (stereo not given)	25µM*	-2%
O=C(NC(=S)Nn1cnc2c(cnn2-c2ccccc2)c1=O)c1ccc(Oc2ccccc2)cc1	25µM*	-2%
Cc1cccc(C2=NN(c3ccccc3)[C@H](CO)[C@H]2c2ccc(F)cc2)c1	u	-13%
Cc1ccc2onc(CC(=O)N3CCN(c4ccccc4F)CC3)c2c1	u	-7%
CC1CCc2cc(F)ccc2N1C(=O)CSc1nnc2c3cc(F)ccc3n(C)c2n1 (stereo not given)	8%	-6%
Cc1ccc(/C=C/c2onc(C)c2S(=O)(=O)N2CCC(C(=O)N3CCOc4ccccc43)CC2)cc1	-28%	-3%
COC(=O)c1ccc(OCCOc2ccccc2)cc1	0%	-5%
O=C(Nc1ccccc1N1CCCC1)c1cc2ccccc2o1	-13%	-2%
Cc1ccc(N/N=C/c2ccc3c(c2)OCCO3)cc1Cl	20µM*	3%
O=C(CN(c1cccc(C(F)(F)F)c1)S(=O)(=O)c1ccc(Cl)c([N+](=O)[O-])c1)NCc1ccccc1Cl	25µM*	-6%
CCC1CCCCN1c1ccc([N+](=O)[O-])cc1/C=N/NC(=O)Cn1c2ccccc2c(=O)c2ccccc21 (stereo not given)	6.3µM*	-1%
c1ccc2[nH]c(CSc3nc4ccccc4s3)nc2c1	16µM*	u
O=C(c1ccco1)N1CCC2(CCN(Cc3cc(C(F)(F)F)cc(C(F)(F)F)c3)CC2)CC1	-12%	2%
CCC(CC)C(=O)Nc1nc(-c2ccc3c(c2)CCN3C(=O)C2CC2)c(C)s1	-2%	-7%
Cn1c(SCC(=O)Nc2ccc3c(c2)oc2ccccc23)nnc1-c1ccccc1	13µM*	0%
SMILES	Cruzain inh noDet	Cruzain inh Det
N#C/C(C(=O)NCCc1ccccc1)=C1/N=C(NC(=O)c2cccs2)c2ccccc21	4µM*	-6%
Brc1ccccc1-c1nnc(CSc2nncn2-c2ccccc2)o1	-8%	2%
Cc1ccccc1NC(=O)CSc1ccc(-c2ccco2)nn1	2%	-3%
N#Cc1nc(-c2ccco2)oc1N1CCOCC1	-10%	-8%
CC(C=O)Cc1ccc(C(C)(C)C)cc1 (stereo not given)	-1%	3%
O=c1cc(CN2CCN(c3ccccc3)CC2)c2c(ccc3ccccc32)o1	u	3%
COc1cccc(-c2nn(-c3ccccc3)cc2/C=C\C(=O)c2cccs2)c1	13µM*	3%
CN(C)c1ccc(NC(=O)c2ccc([N+](=O)[O-])cc2Cl)cc1	u	-1%
COc1ccccc1C(=O)Nc1ccc2oc(-c3cccc4c(Br)cccc34)nc2c1	1.3µM*	-4%
Nc1nnc(CC(=O)N/N=C/c2ccc(-c3ccccc3)o2)s1	-9%	-13%
N#Cc1ccccc1CN1C(=O)c2ccccc2Sc2ccc(C(=O)OCc3ccco3)cc21	25µM*	-7%
Cc1ccc(-n2nnnc2SCC(=O)Nc2ccc3c(c2)OCCO3)cc1C	-5%	-5%
CCOc1ccc2nc(SCC(=O)N3c4ccccc4Sc4ccccc43)sc2c1	u	1%
CCc1ccc(NC(=O)c2ccc(F)c(S(=O)(=O)NCc3ccc(Cl)c(Cl)c3)c2)cc1	-29%	1%
COc1ccc2cc(C(=O)NCc3ccc4c(c3)CCN4C(=O)c3ccc(C)cc3)[nH]c2c1	13µM*	-2%
Cc1cc(-c2nnc(SCC(=O)c3ccc(Cl)cc3)o2)no1	25µM*	-4%
CCCn1c(=O)c2sccc2n2c(CCCC(=O)N3CCN(c4cccc(C)c4C)CC3)nnc12	0%	-1%
Cc1cc(N)c2ccccc2[n+]1CCCCCCCCCC[n+]1c(C)cc(N)c2ccccc21	u	13µM*!
Cc1cc(C)n2nc(CC(=O)NCc3ccccc3Cl)nc2n1	8%	16µM*
Cc1ccc(S(=O)(=O)N2Cc3ccccc3CC2C(=O)Nc2ccc3c(c2)OCO3)cc1 (stereo not given)	u	-3%
COc1ccc(C2=Nn3c(nnc3-c3ccccc3)SC2)cc1OC	-2%	7%
COc1ccc(C(=O)Nc2cccc(-c3cn4ccsc4n3)c2)c(OC)c1	u	-6%
CCCn1c(C)nc2c(NCC(C)(C)CN(C)C)nc(C)nc21	-8%	5%
CC(=O)c1ccc(NC(=O)CSc2nc(-c3ccccc3C)nc3c2c(=O)n(C)c(=O)n3C)cc1	-1%	5%
Cn1c(SCC(=O)Nc2ccccc2)nnc1-c1ccccc1	-2%	-1%
SMILES	Cruzain inh noDet	Cruzain inh Det
COc1ccc(NC(=O)N2CC3(CCN(C(=O)c4ccncc4)CC3)C2)cc1	-3%	2%
O=S(=O)(O)c1ccccc1	-1%	1%
COc1ccc(-c2csc3nc(-c4cccnc4)nc(N4CCC(C(N)=O)CC4)c23)cc1OC	u	25µM*
C=CC[C@@](C(C)=O)(C(=O)OC)C(NC(=O)OC)c1ccccc1 (stereo not given in full)	3%	1%
CCOC(=O)CC(=O)CSc1nc2c(c(-c3cccs3)c1C#N)CCC2	-6%	-8%
C=C(C(C)=O)C(O)/C=C/c1ccco1 (stereo not given)	16%	2%
Cc1c(N=C2NC(=O)/C(=C/c3cccc([N+](=O)[O-])c3)S2)c(=O)n(-c2ccccc2)n1C	12%	-3%
COc1ccc(/C=N/NC(=O)CCSc2nc3ccccc3s2)cc1OC	u	-10%
Nc1ccc(Cl)cc1[N+](=O)[O-]	3%	7%
CC(C)(C)C(=O)[C@@H]1[C@@H]2C(=O)N(C3CCCCC3)C(=O)[C@@H]2[C@H]2c3ccccc3C=CN12	u	2%
CCc1cccc(C)c1NC(=O)C1CCN(S(=O)(=O)Cc2ccccc2)CC1	4%	-5%

High-throughput results: PubChem, National Center for Advancing Translational Sciences (NCATS)
